In all, about 16,000 sequences were measured (“e-score”: median about -0.044, highest 2% from about 0.38 on). The sample holds the highest values, similar sequences and a random draw of the others, so the mix is not that of the screen.

Among the data in publication PMC5836133, “The intracellular immune receptor Rx1 regulates the DNA-binding activity of a Golden2-like transcription factor” are binding signal values, retold here.

The test has as its target T1, GST-NbGlk1(82-244) (Nicotiana benthamiana).
T1 chain: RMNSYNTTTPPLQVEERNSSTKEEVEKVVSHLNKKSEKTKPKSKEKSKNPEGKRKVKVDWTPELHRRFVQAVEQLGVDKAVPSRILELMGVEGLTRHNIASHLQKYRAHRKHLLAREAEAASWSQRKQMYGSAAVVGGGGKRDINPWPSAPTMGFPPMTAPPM
The test can be described thus: protein-binding microarray; NbGlk1 is a Golden2-like transcription factor of Nicotiana benthamiana; high values mean tight binding. The following applies: protein: recombinant; tags: GST (pTH6838); dsDNA, one strand shown.
Take ATCTCCTC: the binding signal worked out at 0.296 ± 0.0162 E-score.
With AGATATCC the figure was 0.47954 ± 0.00034 E-score.
Consider AATTGAAA, for which the binding signal was 0.226 ± 0.0522 E-score.
Regarding ATTCTGCA, the binding signal is 0.266 ± 0.0788 E-score.
As to ACCAAAAT, the binding signal was determined as 0.245 ± 0.0514 E-score.
With CAAATACG the figure was 0.225 ± 0.0583 E-score; with ATCCAGTG, 0.221 ± 0.123 E-score; with ATTACGAA, 0.341 ± 0.0714 E-score.
For ACAGATTA, the binding signal was determined as 0.362 ± 0.0124 E-score.
The value for ACAGTATA was 0.203 ± 0.12 E-score.
The value for ACGAATCT was 0.403 ± 0.0288 E-score; that for ATTCTGAC was 0.242 ± 0.101 E-score.
Regarding ATCCTGAG, the binding signal worked out at 0.23 ± 0.00887 E-score.
On to AAATCTGC, for which the binding signal was found to be 0.4558 ± 0.00312 E-score.
With AAGATTAC, the binding signal stood at 0.454 ± 0.0269 E-score.
For the sequence AAAATCGT, the binding signal worked out at 0.39 ± 0.0061 E-score.
With ATTTTTAA, the binding signal stood at 0.221 ± 0.0275 E-score.
With AAATATAT, the binding signal turned out to be 0.326 ± 0.0239 E-score.
For AGAATTTA, the binding signal came out at 0.222 ± 0.00311 E-score.
With ATTCGAAA the figure was 0.208 ± 0.0296 E-score; with ATCCCGAT, 0.294 ± 0.0618 E-score.
The value for ATCCCTTA was 0.215 ± 0.0752 E-score; that for ATCTGCAA was 0.317 ± 0.0136 E-score; that for ATTCTTTA was 0.258 ± 0.0767 E-score.
With ATATATTA the figure was 0.229 ± 0.0313 E-score; with ATCTGCTG, 0.291 ± 0.0162 E-score.
In the case of ATTCCCTA, the binding signal came to 0.3669 ± 0.00312 E-score.
With CAGCAATC the figure was 0.339 ± 0.0127 E-score.
The value for ATCTCGTG was 0.357 ± 0.0779 E-score; that for AAGATCGC was 0.398 ± 0.00727 E-score.
The value for ATTTCTAC was 0.285 ± 0.0555 E-score.
With ATCTCAGC, the binding signal was 0.22 ± 0.0276 E-score.
Consider AAATAAAT, for which the binding signal stood at 0.24 ± 0.102 E-score.
For AAGATCTC, the binding signal was found to be 0.406 ± 0.00477 E-score.
With ATTCTTGA the figure was 0.221 ± 0.0445 E-score; with ATCTAATC, 0.331 ± 0.07 E-score; with AATATCCC, 0.339 ± 0.0252 E-score.
As for AGATCTGC, the binding signal turned out to be 0.411 ± 0.029 E-score.
The value for ATAAAATC was 0.409 ± 0.00541 E-score.
With CAATCGCA the figure was 0.23 ± 0.0233 E-score; with ATCTTTCC, 0.218 ± 0.0881 E-score.
Regarding AATTTCCG, the binding signal worked out at 0.257 ± 0.00588 E-score.
The value for AGTATCCG was 0.328 ± 0.0412 E-score; that for ATCGCCAA was 0.206 ± 0.00895 E-score.
The value for CAAGATCG was 0.284 ± 0.0247 E-score; that for AATCCCAA was 0.367 ± 0.00919 E-score.
ATTCCGGA: the binding signal is 0.232 ± 0.0263 E-score.
Regarding ATCTCCTA, the binding signal was determined as 0.337 ± 0.0176 E-score.
With AATAAATC the figure was 0.253 ± 0.0219 E-score; with ATATCCCC, 0.36 ± 0.0106 E-score.
Regarding ATCCTGTG, the binding signal turned out to be 0.205 ± 0.0418 E-score.
As for AGATCCCA, the binding signal amounted to 0.219 ± 0.0112 E-score.
Consider ACGTGATC, for which the binding signal stood at 0.232 ± 0.0142 E-score.
With ATCCGGAT the figure was 0.422 ± 0.0228 E-score.
On to AGAATTCT, for which the binding signal was 0.299 ± 0.0757 E-score.
As for AATCGAAG, the binding signal came out at 0.285 ± 0.0157 E-score.
For AATCTTCG, the binding signal was found to be 0.404 ± 0.0151 E-score.
The value for ATTTTTAG was 0.235 ± 0.0033 E-score; that for AATCGTGG was 0.286 ± 0.072 E-score; that for ATTTCATC was 0.269 ± 0.0106 E-score.
With ACAATCCA the figure was 0.3331 ± 0.000895 E-score.
As to AGCGCAAT, the binding signal was 0.303 ± 0.0261 E-score.
The value for AATCCCCG was 0.362 ± 0.0401 E-score; that for ACGCGATC was 0.437 ± 0.0114 E-score.
The value for CAATCTGA was 0.375 ± 0.0502 E-score; that for AAATCCAG was 0.413 ± 0.0172 E-score.
As to AATCATTA, the binding signal is 0.201 ± 0.157 E-score.
For the sequence AAAAAATC, the binding signal turned out to be 0.439 ± 0.0166 E-score.
The value for AGATTGCT was 0.426 ± 0.00629 E-score; that for AGTCAGAT was 0.208 ± 0.0487 E-score.
For ATCCATTG, the binding signal was found to be 0.253 ± 0.0582 E-score.
With ATTTAGAA the figure was 0.279 ± 0.0333 E-score; with AGATCTCA, 0.413 ± 0.0152 E-score.
With AGAATCAA the figure was 0.342 ± 0.0419 E-score; with ATTACAAC, 0.257 ± 0.0217 E-score; with ATAATCTC, 0.346 ± 0.064 E-score.
With ATCTCCGC the figure was 0.293 ± 0.0913 E-score; with AGATCGTC, 0.3356 ± 0.00264 E-score; with AGAGATCT, 0.411 ± 0.0152 E-score.
Take AATTTCCT: the binding signal came out at 0.255 ± 0.00447 E-score.
As for ATTTCACG, the binding signal stood at 0.242 ± 0.0818 E-score.
The value for ACGATTCG was 0.324 ± 0.025 E-score; that for ATCTTTAG was 0.26 ± 0.0391 E-score; that for ATCGTATC was 0.36 ± 0.0262 E-score.
As for ATATCTAG, the binding signal was 0.392 ± 0.0205 E-score.
With AGGAGATA the figure was 0.228 ± 0.0512 E-score.
The value for AGGAAGAT was 0.276 ± 0.00329 E-score; that for AGTGCGAT was 0.313 ± 0.00866 E-score.
Regarding AGATTTAC, the binding signal was 0.349 ± 0.00929 E-score.
Regarding CAGATCTC, the binding signal worked out at 0.423 ± 0.0294 E-score.
The value for AGATTTCG was 0.4861 ± 0.00274 E-score; that for AAGGGAAT was 0.259 ± 0.00401 E-score.
For the sequence CAATCCTA, the binding signal worked out at 0.288 ± 0.0058 E-score.
With ATTTCATG the figure was 0.332 ± 0.0188 E-score.
